Measured values published in PubChem BioAssay (NCATS).
Inconclusive results are not listed. Entries that show only a call come without a potency. A structure can be active in one record and inactive in another. Calls of active or inactive are those of the source. Unless noted, calls come from the whole dose curve; as a rule, active = well fitted curve in the direction sought with a large enough effect; inconclusive = small, poorly fitted or top-dose-only effect, or another doubt; inactive = no such curve, though single readings can be large; an effect the other way counts as inactive or inconclusive.

How the values were obtained:
[1] = qHTS for Inhibitors of Plasmodium falciparum (DD2) proliferation (AID 504314);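 note: parasite DNA measured by SYBR Green fluorescence after red cell lysis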
Procedure, shortened: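 Quantitative HTS growth inhibition: SYBR Green I binding to parasite DNA after 72 h drug exposure of infected erythrocytes (0.3% parasitemia, 2.5% hematocrit). Signals normalized per plate to inhibitor and vehicle wells.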

[2] = qHTS for Inhibitors of Plasmodium falciparum (7G8) proliferation (AID 504316); note: series mostly up to about 6.7 µM; nearly all actives have a fitted effect of over 65% in size
Procedure, shortened: (§1)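 Erythrocytes infected with P. falciparum line (0.3% parasitemia, 2.5% hematocrit final) incubated with compounds 72 h at 37 °C, 5% CO2; SYBR Green lysis buffer added, fluorescence read next day. Normalized to 0.29 uM artemisinin and DMSO.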

[3] = qHTS for Inhibitors of Plasmodium falciparum (HB3) proliferation (AID 504318); note: nearly all actives have a fitted effect of over 60% in size; note: potency is the fitted concentration of half-maximal effect
Procedure, shortened: as §1

[4] = qHTS for Inhibitors of Plasmodium falciparum (CP250) proliferation (AID 504320)
Procedure, shortened: as §1

[5] = HPAF-II Cancer Cell Toxicity qHTS against the NCATS CANVASS Library (AID 1347346); note: nearly all actives have a fitted effect of over 55% in size; note: potency is the fitted concentration of half-maximal effect
Procedure, shortened: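 Luminescence from CellTiter-Glo, added after 72 h compound exposure and a 15 min room-temperature incubation, served as the viability readout. HPAF-II cells (1000/well) received an 11-point concentration series.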

[6] = OV-SAHO Cancer Cell Toxicity qHTS against the NCATS CANVASS Library (AID 1347348); note: nearly all actives have a fitted effect of over 55% in size; note: potency is the fitted concentration of half-maximal effect
Procedure, shortened: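 Toxicity is measured over 72 h of compound exposure at 37 degrees C under 5% CO2. Each well holds 1000 cells, pre-incubated for 4 hours before dosing across an 11-point range. CellTiter-Glo luminescence gives viability.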

[7] = COV-362 Cancer Cell Toxicity qHTS against the NCATS CANVASS Library (AID 1347352); note: potency is the fitted concentration of half-maximal effect
Procedure, shortened: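 Luminescent ATP read-out (CellTiter-Glo, 15min at room temperature) measures survival after cells face an 11-point compound series for 72 hours at 37 degrees C/5% CO2.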

[8] = HEK293 24hr Apoptosis Induction qHTS against the NCATS CANVASS Library (AID 1347359); note: potency is the fitted concentration of half-maximal effect
Procedure, shortened: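 Caspase-3/7 activation measured as luminescence from the DEVD-based Caspase-Glo reagent, 15 min at room temperature, following 24-hour compound treatment of HEK293 cells.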

[9] = HEK293 12hr Apoptosis Induction qHTS against the NCATS CANVASS Library (AID 1347361); note: potency is the fitted concentration of half-maximal effect
Procedure, shortened: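 Apoptosis in HEK293 was scored as caspase-3/7 luminescence following 12 h treatment with a compound concentration series in qHTS format.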

[10] = tested on: NAD(P)H diaphorase (Clostridium kluyveri); test: Diaphorse counterscreen qHTS: Assay Interference Panel against the NCATS CANVASS Library (AID 1347362)
Procedure, shortened: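 Counterscreen for coupling-enzyme interference: resorufin fluorescence from resazurin/NADH turnover, read after 5 min at room temperature. Compounds were tested over an 11-point series after 15 min dark preincubation with diaphorase in PBS-Tween.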

[11] = target: Luciferin 4-monooxygenase (Photinus pyralis) (UniProt P08659); test: Firefly luciferase counterscreen qHTS: Assay Interference Panel against the NCATS CANVASS Library (AID 1347363); note: series mostly up to about 57 µM
Sequence of Luciferin 4-monooxygenase (Photinus pyralis) (P08659 whole entry, looked up): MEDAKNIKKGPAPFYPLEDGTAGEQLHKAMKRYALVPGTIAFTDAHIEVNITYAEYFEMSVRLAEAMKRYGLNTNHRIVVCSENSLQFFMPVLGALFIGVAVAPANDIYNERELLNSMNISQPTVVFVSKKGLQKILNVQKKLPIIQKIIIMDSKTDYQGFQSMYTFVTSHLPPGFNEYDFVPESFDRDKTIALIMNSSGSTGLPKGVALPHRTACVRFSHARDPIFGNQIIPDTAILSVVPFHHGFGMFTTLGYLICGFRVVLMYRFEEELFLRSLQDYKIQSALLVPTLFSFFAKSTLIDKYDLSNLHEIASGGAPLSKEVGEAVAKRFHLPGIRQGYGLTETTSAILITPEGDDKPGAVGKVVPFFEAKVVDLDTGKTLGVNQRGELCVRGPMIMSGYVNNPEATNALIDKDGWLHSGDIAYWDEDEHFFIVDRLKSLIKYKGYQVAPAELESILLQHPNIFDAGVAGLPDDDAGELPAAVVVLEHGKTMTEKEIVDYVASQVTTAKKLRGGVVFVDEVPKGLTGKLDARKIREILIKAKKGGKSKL
Procedure, shortened: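 Luminescence inhibition readout: compounds (11-point qHTS) sat 15 min at room temperature with substrate mix (0.013 mM luciferin and ATP), then firefly luciferase was added and signal read 5 min later.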

[12] = KB-3-1 Cancer Cell Toxicity qHTS against the NCATS CANVASS Library (AID 1347366); note: nearly all actives have a fitted effect of over 75% in size; note: potency is the fitted concentration of half-maximal effect
Procedure, shortened: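 Seed KB-3-1 cells at 500/well in DMEM with 10% FBS, add compounds, incubate 72 hr at 37C and 5% CO2, then add CellTiter-Glo and read luminescence after 10 minutes.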

[13] = target: Nuclear receptor subfamily 1 group I member 3 (Homo sapiens) (UniProt Q14994); test: qHTS for Constitutive Androstane Receptor (CAR) Agonist screened against the NCATS CANVASS Library (AID 1347373);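 note: every well also contained 1.5 µM PK11195 alongside the test compound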
Sequence of Nuclear receptor subfamily 1 group I member 3 (Homo sapiens) (Q14994 whole entry, looked up): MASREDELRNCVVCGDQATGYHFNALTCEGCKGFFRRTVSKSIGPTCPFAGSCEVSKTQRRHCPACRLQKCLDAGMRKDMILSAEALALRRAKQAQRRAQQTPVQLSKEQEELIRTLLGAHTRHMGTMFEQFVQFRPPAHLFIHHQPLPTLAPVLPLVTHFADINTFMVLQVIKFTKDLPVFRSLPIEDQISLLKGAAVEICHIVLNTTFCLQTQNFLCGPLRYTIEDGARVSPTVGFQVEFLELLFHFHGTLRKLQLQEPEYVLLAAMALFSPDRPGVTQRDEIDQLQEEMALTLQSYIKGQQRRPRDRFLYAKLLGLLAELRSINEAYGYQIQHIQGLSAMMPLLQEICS
Procedure, shortened: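 HepG2-hCAR-CYP2B6 cells, 2500/well, attached 4hr; cpd + PK11195 1.5uM final; 24hr 37C 5% CO2. CellTiter-Fluor viability read, then ONE-Glo luminescence for CAR activation.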

[14] = target: Glucocorticoid receptor (Homo sapiens) (UniProt P04150); test: GR-GFP Redistribution (AID 450;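 active = compounds whose dose series gives a full or clear partial fitted curve of increased nuclear translocation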; note: potency is the fitted concentration of half-maximal effect); settings: U2OS GR-GFP nuclear translocation, laser cytometry, 2 h
Sequence of Glucocorticoid receptor (Homo sapiens) (P04150 whole entry, looked up): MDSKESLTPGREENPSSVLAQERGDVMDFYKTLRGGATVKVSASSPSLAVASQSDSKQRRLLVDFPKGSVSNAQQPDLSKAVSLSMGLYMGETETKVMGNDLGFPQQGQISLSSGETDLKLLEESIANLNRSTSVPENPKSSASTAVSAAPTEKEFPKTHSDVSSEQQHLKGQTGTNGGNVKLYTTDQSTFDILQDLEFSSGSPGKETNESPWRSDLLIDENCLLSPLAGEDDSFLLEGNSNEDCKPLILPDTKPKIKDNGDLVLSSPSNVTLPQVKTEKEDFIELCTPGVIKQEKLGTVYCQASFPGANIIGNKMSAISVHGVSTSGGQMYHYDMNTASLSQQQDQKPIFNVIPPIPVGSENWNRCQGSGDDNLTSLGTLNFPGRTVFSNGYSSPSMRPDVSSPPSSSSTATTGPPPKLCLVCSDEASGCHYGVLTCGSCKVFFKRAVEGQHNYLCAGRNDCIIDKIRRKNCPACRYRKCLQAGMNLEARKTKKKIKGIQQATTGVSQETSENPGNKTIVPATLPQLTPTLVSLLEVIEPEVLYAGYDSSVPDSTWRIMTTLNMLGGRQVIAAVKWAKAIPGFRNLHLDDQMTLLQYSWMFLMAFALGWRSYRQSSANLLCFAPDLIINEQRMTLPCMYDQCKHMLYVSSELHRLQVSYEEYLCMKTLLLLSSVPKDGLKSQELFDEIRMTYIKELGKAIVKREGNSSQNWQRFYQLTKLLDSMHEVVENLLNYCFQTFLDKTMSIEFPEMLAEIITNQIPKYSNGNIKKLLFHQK

COC(=O)C1=NN=C(C(=O)OC)[C@@]2(C)c3ccccc3NC12 (stereo not given in full)
outcome [1]: inactive | outcome [2]: inactive | Potency [3]: inactive | outcome [4]: inactive

COC(=O)[C@]12C[C@@H]3CCN(C(=O)N[C@@H]1c1ccccc1)[C@@]32C
outcome [1]: inactive | outcome [2]: inactive | Potency [3]: inactive | outcome [4]: inactive

CCOC(=O)[C@]12C[C@]3(OC)CCN(C(=O)N[C@@H]1c1ccccc1)[C@@H]32
outcome [1]: inactive | outcome [2]: inactive | Potency [3]: inactive | outcome [4]: inactive

COC(=O)C1C2CC(C)C(c3ccccc32)N1C(=O)C(F)(F)F (stereo not given)
outcome [1]: inactive | outcome [2]: inactive | Potency [3]: inactive | outcome [4]: inactive

COC(=O)[C@@]12Cc3ccccc3[C@H]1C[C@H](C)[C@@H](C)N2C(=O)C(F)(F)F
outcome [2]: inactive | outcome [4]: inactive

CCOC(=O)[C@]12C[C@@H]3CCN(C(=O)N(C(C)=O)[C@@H]1c1ccccc1)[C@@H]32
outcome [1]: inactive | outcome [2]: inactive | Potency [3]: inactive | outcome [4]: inactive

CCC[C@]12CCN3C(=O)N[C@@H](c4ccccc4)[C@](C(=O)OCC)(C1)[C@H]32
outcome [1]: inactive | outcome [2]: inactive | Potency [3]: inactive | outcome [4]: inactive

COC(=O)C1(C)C2CC(C)C(c3ccccc32)N1C(=O)C(F)(F)F (stereo not given)
outcome [1]: inactive | outcome [2]: inactive | Potency [3]: inactive | outcome [4]: inactive

C[C@@H]1CC[C@@H](c2ccoc2)N2C[C@@]3(CC[C@@H]12)CS[C@@]1(CC[C@H]2[C@H](C)CC[C@@H](c4ccoc4)N2[C@@H]1O)C3
Potency [5]: 2.98 µM (active) | Potency [6]: 5.94 µM (active) | Potency [7]: 7.47 µM (active) | Potency [8]: 10.5 µM (active) | Potency [9]: 8.33 µM (active) | outcome [10]: inactive | outcome [11]: inactive | Potency [12]: 8.33 µM (active) | outcome [13]: inactive

CC(=O)N[C@H]1CCN2CCC[C@H]12
Potency [5]: inactive | Potency [6]: inactive | Potency [7]: inactive | Potency [8]: inactive | Potency [9]: inactive | outcome [10]: inactive | outcome [11]: inactive | Potency [12]: inactive | outcome [13]: inactive

CCOC(=O)[C@]12C[C@]3(C)CCCN(C(=O)N[C@@H]1c1ccccc1)[C@@H]32
outcome [1]: inactive | outcome [2]: inactive | Potency [3]: inactive | outcome [4]: inactive

COC(=O)C1=C[C@H]([C@@H](C)[C@H](OC)c2ccccc2Br)[C@H]2[C@H]1c1ccccc1N2C
outcome [1]: inactive | outcome [2]: inactive | Potency [3]: 1.9 µM (active) and inactive | outcome [4]: inactive

CCOC(=O)[C@]12C[C@]3(C)CCN(C(=O)N[C@@H]1c1ccccc1)[C@@H]32
outcome [1]: inactive | outcome [2]: inactive | Potency [3]: inactive | outcome [4]: inactive

C=C1[C@@H]2CCN3C(=O)N[C@@H](c4ccccc4)[C@@]1(C(=O)OCC)C23 (stereo not given in full)
outcome [1]: inactive | outcome [2]: inactive | Potency [3]: inactive | outcome [4]: inactive

COC(=O)[C@@]1(C=C2c3ccc(F)cc3[C@@H](OC)[C@@H]2C)[C@@H]2Oc3ccccc3[C@@H]21
outcome [1]: inactive | outcome [4]: inactive

CC(=O)[C@]12[C@H](c3ccccc3)[C@@H]3CCN(C(=O)N[C@H]1c1ccccc1)[C@@]32C
outcome [1]: inactive | Potency [3]: inactive | outcome [4]: inactive

COC(=O)[C@@]1(C=C[C@@H](C)[C@H](OC)c2ccccc2Br)[C@@H]2Oc3ccccc3[C@@H]21
outcome [1]: inactive | outcome [2]: inactive | Potency [3]: inactive | outcome [4]: inactive

CC(=O)[C@@]12C3[C@@H](CCN3C(=O)N[C@H]1c1ccccc1)[C@H]2c1ccccc1 (stereo not given in full)
outcome [1]: inactive | Potency [3]: inactive | outcome [4]: inactive

COC(=O)[C@@H]1[C@@H](c2ccccc2)[C@H]2C(=O)c3c(OC)cc(OC)cc3O[C@@]12c1ccc(OC)cc1
outcome [1]: inactive | Potency [3]: inactive | outcome [4]: inactive

CO[C@@H]1c2ccccc2[C@H]2C(C(=O)O)c3c(n(C)c4ccccc34)[C@H]2[C@H]1C (stereo not given in full)
outcome [1]: inactive | outcome [2]: inactive | outcome [4]: inactive

CCOC(=O)[C@@]12C3[C@@H](CCN3C(=O)N[C@@H]1c1ccccc1)[C@@H]2C (stereo not given in full)
outcome [1]: inactive | outcome [2]: inactive | Potency [3]: inactive | outcome [4]: inactive

CCCC[C@@H]1CC[C@H]2CCCC(CCC)N12 (stereo not given in full)
Potency [5]: inactive | Potency [6]: inactive | Potency [7]: inactive | Potency [8]: inactive | Potency [9]: inactive | outcome [10]: inactive | outcome [11]: inactive | Potency [12]: inactive | outcome [13]: inactive

CC=C1CN(C=O)[C@H]2C[C@@H]1[C@@H](C(=O)OC)[C@@]13CCOC21Nc1ccccc13 (stereo not given in full)
Potency [5]: inactive | Potency [6]: inactive | Potency [7]: inactive | Potency [8]: inactive | Potency [9]: inactive | outcome [10]: inactive | outcome [11]: inactive | Potency [12]: inactive | outcome [13]: inactive

CNCCc1c[nH]c2ccccc12
Potency [14]: > 20.6 µM (inactive) | Potency [5]: inactive | Potency [6]: inactive | Potency [7]: inactive | Potency [8]: inactive | Potency [9]: inactive | outcome [10]: inactive | outcome [11]: inactive | Potency [12]: inactive | outcome [13]: inactive

COC(=O)C1=C2CCO[C@H]2[C@@H]2[C@@H](C)[C@H](OC)c3ccccc3[C@@H]12
outcome [1]: inactive | outcome [2]: inactive | Potency [3]: inactive | outcome [4]: inactive

CCOC(=O)[C@]12C[C@@H]3OCCN(C(=O)N[C@@H]1c1ccccc1)[C@@H]32
outcome [1]: inactive | outcome [2]: inactive | Potency [3]: inactive | outcome [4]: inactive

c1ccc2c3c([nH]c2c1)CNCC3
Potency [14]: > 20.6 µM (inactive) | Potency [5]: inactive | Potency [6]: inactive | Potency [7]: inactive | Potency [8]: inactive | Potency [9]: inactive | outcome [10]: inactive | outcome [11]: inactive | Potency [12]: inactive | outcome [13]: inactive

CC(=O)[C@]12C[C@@H]3CCN(C(=O)N[C@@H]1c1ccccc1)[C@@]32C
outcome [4]: inactive

CC(=O)[C@]12C[C@@H]3CCCN(C(=O)N[C@@H]1c1ccccc1)[C@@H]32
outcome [1]: inactive | outcome [2]: inactive | Potency [3]: inactive | outcome [4]: inactive

COC(=O)C1=C2CCCO[C@H]2[C@@H]2[C@@H](C)[C@H](OC)c3ccccc3[C@@H]12
outcome [1]: inactive | outcome [2]: inactive | outcome [4]: inactive

C=C(C)C(=O)CP(=O)(OCC)OCC
outcome [1]: inactive | outcome [2]: inactive | Potency [3]: inactive | outcome [4]: inactive

COC(=O)C12CC3=CCC4C(=O)N(c5ccccc5)C(=O)C4C3Cc3ccccc3[C@H]1CNC2=O (stereo not given in full)
Potency [3]: inactive | outcome [4]: inactive

CC[C@@H]1CN2CC[C@@]3(O)C(=Nc4cccc(OC)c43)[C@@H]2C[C@@H]1/C(=C\OC)C(=O)OC
Potency [5]: inactive | Potency [6]: inactive | Potency [7]: inactive | Potency [8]: inactive | Potency [9]: inactive | outcome [10]: inactive | outcome [11]: inactive | Potency [12]: inactive | outcome [13]: inactive

COC(=O)[C@@]1(C=C2c3ccccc3[C@@H](OC)[C@@H]2C)[C@@H]2Oc3ccccc3[C@@H]21
outcome [1]: inactive | outcome [2]: inactive | Potency [3]: inactive | outcome [4]: inactive

CC(=O)[C@]12C[C@]3(C)CCCN(C(=O)N[C@@H]1c1ccccc1)C32 (stereo not given in full)
outcome [1]: inactive | outcome [2]: inactive | Potency [3]: inactive | outcome [4]: inactive

COC(=O)C1c2c(n(C)c3ccccc23)[C@H]2[C@@H](C)[C@H](OC)c3ccccc3[C@@H]12 (stereo not given in full)
outcome [2]: inactive | outcome [4]: inactive
